Source: PubChem
BRCA1 expr act: qHTS Assay to Identify Small Molecule Activators of BRCA1 Expression. AID 624202, 2012. MCF7-BRCA1-FFLuc reporter, luminescence, 48 h; response scale: scaled: vehicle 0%, 10 µM genistein 100%. actives 1.1% (n = 380,000). Potency, µM (top dose mostly 46.1 µM), without a hit: at the top dose activation, most hits filed as activators; further: nearly all actives have a fitted effect of over 80% in size
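MCF7 cells carrying a BRCA1-firefly luciferase reporter (2000 cells/well, phenol-red free MEM) were attached for 2 h at 37 °C, then given compounds for 48 h. Luminescence was read 15 min after luciferase reagent; activity normalized to genistein (10 microM) and DMSO.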
EPAC1 antagonist: qHTS for Antagonist of cAMP-regulated guanine nucleotide exchange factor 3 (EPAC1): primary screen | Rap guanine nucleotide exchange factor 3 (Homo sapiens), O95398 | EPAC1 GEF assay, Rap1b-BODIPY-GDP exchange fluorescence | Potency, µM (titrated, usually from 115 µM), for the others: at the highest dose activity change, negative = inhibition, actives largely listed as inhibitors | actives 0.14% (n = 360,000) | AID 720709, 2013;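 further: plate controls were vehicle for no effect and positive control for full effect; nearly all actives have a fitted effect of over 50% in size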
EPAC2 ag: qHTS for Agonist of cAMP-regulated guanine nucleotide exchange factor 4 (EPAC2): primary screen. EPAC2 activation, biochemical qHTS; response scale: 100% = 6.5 mM cAMP response. Potency, µM (highest dose often 154 µM), inactives show at the top dose activation, most hits filed as activators. actives 0.079% (n = 360,000); further: nearly all actives have a fitted effect of over 50% in size
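Each well held 100 nM EPAC2, 250 nM RAP1B-BODIPY-GDP and 50 uM GDP. Fluorescence, read at 5-min intervals to 30 min, was referenced to a 6.5 mM cAMP positive control.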
EPAC1 agonist: qHTS for Agonist of cAMP-regulated guanine nucleotide exchange factor 3 (EPAC1): primary screen; Rap guanine nucleotide exchange factor 3 (Homo sapiens), O95398; EPAC1 agonist qHTS, biochemical assay; response scale: 100% = response to 6.5 mM cAMP; Potency, µM (top dose mostly 154 µM), inactives show top-dose activation, actives largely listed as activators; actives 0.073% (n = 360,000); further: nearly all actives have a fitted effect of over 60% in size
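Nucleotide exchange by EPAC1 (100 nM) on Rap1B–BODIPY-GDP (250 nM) in the presence of 50 uM GDP is tracked fluorescently at 480/540 nm over 30 min. Signals are normalized to a 6.5 mM cAMP control.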
RGS4 inhibitor: Inhibitors of Regulator of G Protein Signaling (RGS) 4: qHTS; Regulator of G-protein signaling 4 (Homo sapiens), P49798; Transcreener GDP fluorescence polarization, RGS4-accelerated GTP hydrolysis; Potency, µM (doses to about 114 µM), for the others: top-dose activity change, negative = inhibition, actives largely listed as inhibitors; actives 0.039% (n = 390,000); further: on the % scale 0 is the no-effect control and ±100 the full control effect; nearly all actives have a fitted effect of over 75% in size
Target sequence (P49798 whole entry, looked up): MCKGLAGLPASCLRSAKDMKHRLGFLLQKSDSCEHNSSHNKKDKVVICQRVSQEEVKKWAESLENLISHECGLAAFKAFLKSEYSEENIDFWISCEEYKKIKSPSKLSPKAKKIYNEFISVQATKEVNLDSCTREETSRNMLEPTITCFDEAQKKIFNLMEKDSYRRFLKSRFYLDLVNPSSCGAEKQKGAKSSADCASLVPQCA
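MLSMR compounds (23 nl, pin-transferred) preincubated 10 min at room temperature with a 500nM (2x) first reagent, then RGS4 at 900nM (2x) plus Transcreener GDP mix added; fluorescence polarization (620/688 nm) read before and after 90 min at 30 °C.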
EPAC2 antagonist: qHTS for Antagonist of cAMP-regulated guanine nucleotide exchange factor 2 (EPAC2): primary screen; Rap guanine nucleotide exchange factor 4 (Homo sapiens), Q8WZA2; EPAC2 GEF exchange of Rap1B-BODIPY-GDP, fluorescence; Potency, µM (doses to about 114 µM), inactives show at the top dose activity, negative = inhibition, most hits filed as inhibitors; actives 0.18% (n = 360,000); further: on the % scale 0 is the no-effect control and ±100 the full control effect; nearly all actives have a fitted effect of over 45% in size
Active calls of the source: *; i = inactive; ? = inconclusive; . = no result shown; [ ] = another dose, or the depositor's remark. A selection: hits, their analogues and other compounds. The true share with any hit is near 1.3%. The call rests on the fitted dose curve; in most records, active means well fitted curve in the direction sought with a large enough effect; inconclusive means small, poorly fitted or top-dose-only effect, or another doubt; inactive means no such curve, though single readings can be large; an effect the other way counts as inactive or inconclusive. Potency means the concentration at half of the fitted maximal effect.

SMILES	BRCA1 expr act	EPAC1 antagonist	EPAC2 ag	EPAC1 agonist	RGS4 inhibitor	EPAC2 antagonist
CCC(C)NC(=O)C1CCN(c2nc(C)cc(C)n2)CC1 (configuration not stated)	-1%	11%	5%	-1%	-19%	17%
CCCOc1ccc(CSc2nc3ccccc3[nH]2)cc1	8%	-15%	24%	25%	-28%	-11%
CN1CCN(C(=S)c2ccc(-c3cccc([N+](=O)[O-])c3)o2)CC1	?	1%	8%	5%	-6%	1%
CC(C)c1ccc(/C=C/C(=O)NCc2ccc(S(N)(=O)=O)cc2)cc1	-10%	-12%	8%	-12%	-6%	32%
COCCNCc1ccccc1[N+](=O)[O-]	0%	2%	4%	3%	3%	8%
C/C(O)=C(/C#N)c1nc2ccccc2[nH]1	8%	-12%	-1%	2%	26%	-2%
CC1CCc2c(sc3nc(SCC(=O)O)n(-c4ccccc4)c(=O)c23)C1 (configuration not stated)	-2%	89µM*	-2%	?	-15%[11.4 µM]	-14%
CC(=O)c1ccc(NC(=O)CSc2nnc(-c3ccco3)c(-c3ccco3)n2)cc1	-3%	50µM*	5%	2%	?	8%
Cc1nc2cc(-c3ccc(Br)cc3)[nH]n2c(=O)c1Cl	4.5µM*	-9%	0%	13%	-8%	4%
Cc1ccc(C)c(-n2nnnc2Sc2nnnn2-c2ccccc2)c1	-46%	-8%	-3%	-2%	-23%	-6%
O=[N+]([O-])c1ccc(C=NNc2ccccc2)cc1	15%	-27%	0%	8%	18%	-6%
COc1ccc(OCc2csc(N)n2)cc1	10µM*	3%	10%	3%	-23%	-12%
Cc1ccc(C2(C)NC(=O)N(CC(=O)NC(C)c3ccccc3)C2=O)cc1 (configuration not stated)	23%	-25%	6%	1%	6%	-18%
CN1\C(=C/C=C/C=C/C=[N+](C)C)C(C)(C)c2ccccc21	-57%	-10%	15%	56µM*	-61%[56.9 µM]	-28%
Cc1ccc(OCC(O)CNCc2ccc(F)cc2)cc1 (configuration not stated)	55%	-3%	3%	5%	10%	1%
CCN(CC)c1ccc2cc(-c3nnc(-c4ccccc4)o3)c(=O)oc2c1	1.4µM*	99%	35µM*	?	16%[11.4 µM]	238%
O=C(Nc1nccs1)c1ccc(NC(=O)c2ccco2)cc1	5µM*	-5%	11%	4%	16%	0%
COc1ccc(C2=NN(C(C)=O)C(c3cccs3)C2)cc1OC (configuration not stated)	32%	3%	3%	12%	-13%[56.9 µM]	-1%
CN(C)c1ccc(N=C/C=C2\N(C)c3ccccc3C2(C)C)cc1	0%	0%	5%	-4%	-16%[11.4 µM]	0%
COc1c(C)cc(Br)cc1C(=O)Nc1ccc(N2CCN(S(C)(=O)=O)CC2)cc1	5%	12%	1%	2%	10%	3%
Cn1c(=O)c(Nc2ccc(Cl)cc2)c2c3c(cccc31)C(=O)c1ccccc1-2	-42%	11%	112µM*	?	-11%	63%
Cc1cccc(C(C)C)c1NC(=O)c1cc2ccccc2o1	-18%	-18%	2%	-9%	17%	?
Cc1cc2nc3c(=O)[nH]c(=O)[nH]c3nc2c([N+](=O)[O-])c1N	-9%	15%	12%	89µM*	?	33%
COc1ccc2noc3c2c1C(=O)c1ccccc1-3	-15%	i	?	100µM*	-36%	456%
CNc1ccc(Cl)cc1S(=O)(=O)c1ccccc1[N+](=O)[O-]	-17%	-16%	6%	-4%	.	63µM*
SMILES	BRCA1 expr act	EPAC1 antagonist	EPAC2 ag	EPAC1 agonist	RGS4 inhibitor	EPAC2 antagonist
O=C(Nc1ccc2ncccc2c1)Nc1ccc2ncccc2c1	?	-2%	-3%	0%	?	-11%
O=C(Nc1cc(Cl)ccc1Cl)c1ccco1	-11%	2%	3%	1%	-1%	0%
CCn1c(SCC(=O)Nc2cc(OC)ccc2OC)nc2c(c1=O)SCC2	-17%	-8%	6%	12%	-7%	-1%
CCc1nc2c(OCc3cccc(Cl)c3)cccn2c1N(C)C(=O)C(C)C	-39%	-14%	11%	1%	.	2%
O=C(COC(=O)c1cccc(C(=O)OCC(=O)c2ccc(Br)cc2)n1)c1ccc(Br)cc1	15%	-17%	3%	4%	-19%	-9%
N#C/C(=C(/O)C(Cl)(Cl)Cl)c1nc2ccccc2[nH]1	-13%	-7%	-1%	-2%	0%	13µM*
Cc1cc(C)c2nc(N3CCCC(C(=O)NCCN4CCOCC4)C3)sc2c1 (configuration not stated)	2.8µM*	9%	1%	-3%	-9%	6%
Cc1ccc(NC(=O)c2ccc(OC(=O)COc3cccc(Cl)c3)cc2)cc1	3.5µM*	2%	4%	3%	-1%	4%
O=C(Nc1c(-c2ccc3c(c2)OCO3)[nH][nH]c1=O)c1ccccc1	5%	35µM*	28%	-6%	.	?
CNc1cc(CSc2ccc(Cl)cc2)nc(C)n1	5µM*	1%	7%	8%	3%	-7%
O=[N+]([O-])c1cc(Cl)ccc1-c1nc(-c2ccccc2)no1	2.8µM*	-7%	17%	-1%	-11%	1%
CC(C)C(=O)Nc1nnc(NC(=S)Nc2ccccc2)s1	10µM*	0%	-3%	-7%	-46%	4%
Cc1cc(-c2nc(-c3ccc(C(C)(C)C)cc3)no2)no1	7.1µM*	-10%	7%	8%	13%	0%
